Values joined by “and” are separate entries in the source; they are usually repeats but may differ in a detail not shown here. Equal values may be shown once. Out of some 5,500 compounds screened, about 2,000 (36%) were called active. About 18% were inconclusive and are not listed. Rule as the data show it: active = normalized growth mostly below about 0.91 (no sharp cut-off); inconclusive = no clear call, values can overlap the other calls; inactive = mostly above about 0.92. This is one part of the list.
Assay: chemical genetic growth profiling, strain panel (AID 1159580);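 also: tested at 20 µM; growth read once vehicle control cultures reached saturation at 30 °C; 1 = growth at the plate median or of vehicle wells; lower values mean less growth of the strain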
Conditions: S. cerevisiae deletion strains, growth OD

Measured: normalized growth

CC1CCC2(OC1)OC1CC3C4CCC5C[C@@H](O)CCC5(C)C4=CCC3(C)C1[C@@H]2C (stereo partly drawn)
inactive: locus YAL021C, strain ccr4, active compounds read low 1 | locus YAL026C, strain drs2, active compounds read low 0.999 | locus YAL030W, strain snc1, active compounds read low 1.02 | locus YBL061C, strain skt5, active compounds read low 1.01 | locus YBR009C, strain hhf1, active compounds read low 1.01 | locus YBR021W, strain FUR4, active compounds read low 1.13 | locus YBR023C, strain chs3, active compounds read low 1.01 | locus YBR171W, strain sec66, active compounds read low 0.995 | locus YBR229C, strain ROT2, active compounds read low 0.991 | locus YBR231C, strain swc5, active compounds read low 0.997 | locus YBR279W, strain paf1, active compounds read low 1 | locus YCL011C, strain gbp2, active compounds read low 0.991 | locus YCL016C, strain dcc1, active compounds read low 1 | locus YCL029C, strain bik1, active compounds read low 0.972 | locus YCL069W, strain vba3, active compounds read low 0.994 | locus YCR088W, strain abp1, active compounds read low 1.01 | locus YDL005C, strain med2, active compounds read low 1.02 | locus YDL035C, strain GPR1, active compounds read low 1.01 | locus YDL040C, strain nat1, active compounds read low 0.994 | locus YDL074C, strain BRE1, active compounds read low 1.01 | locus YDL101C, strain DUN1, active compounds read low 0.985 | locus YDL185W, strain tfp1, active compounds read low 0.948 | locus YDL192W, strain arf1, active compounds read low 0.985 | locus YDR001C, strain nth1, active compounds read low 0.997 | locus YDR069C, strain doa4, active compounds read low 1.01 | locus YDR101C, strain arx1, active compounds read low 1.01 | locus YDR137W, strain rgp1, active compounds read low 1.04 | locus YDR159W, strain sac3, active compounds read low 1.01 | locus YDR162C, strain NBP2, active compounds read low 1.01 | locus YDR195W, strain ref2 0.931 | locus YDR297W, strain sur2, active compounds read low 0.998 | locus YDR318W, strain mcm21, active compounds read low 0.979 | locus YDR334W, strain swr1, active compounds read low 1.01 | locus YDR335W, strain msn5, active compounds read low 1 | locus YDR388W, active compounds read low 0.966 | locus YDR392W, strain spt3, active compounds read low 0.994 | locus YDR502C, strain sam2, active compounds read low 0.974 | locus YEL003W, strain gim4, active compounds read low 1 | locus YEL037C, strain rad23, active compounds read low 1 | locus YEL061C, strain CIN8 (second series), active compounds read low 0.993 | locus YEL061C, strain CIN8, active compounds read low 0.996 | locus YER015W, strain faa2, active compounds read low 1 | locus YER016W, strain bim1, active compounds read low 1 | locus YER110C, active compounds read low 0.959 | locus YER111C, strain swi4, active compounds read low 0.994 | locus YER155C, strain BEM2 (second series), active compounds read low 0.994 | locus YER155C, strain BEM2, active compounds read low 1.01 | locus YER167W, strain BCK2, active compounds read low 1.01 | locus YFR010W, strain ubp6, active compounds read low 1 | locus YGL078C, strain dbp3, active compounds read low 0.948 | locus YGL086W, strain mad1, active compounds read low 0.998 | locus YGL167C, strain pmr1, active compounds read low 1.01 | locus YGL173C, strain kem1, active compounds read low 1.01 | locus YGL227W, strain vid30, active compounds read low 0.986 | locus YGL240W, strain doc1, active compounds read low 1.01 | locus YGL248W, strain PDE1, active compounds read low 0.999 | locus YGL253W, strain hxk2, active compounds read low 0.99 | locus YGR135W, strain pre9, active compounds read low 0.958 | locus YGR252W, strain gcn5, active compounds read low 1.01 | locus YHR013C, strain ard1, active compounds read low 0.998 | locus YHR027C, strain rpn1, active compounds read low 0.989 | locus YHR030C, strain SLT2, active compounds read low 0.972 and 1.02 | locus YHR079C, strain IRE1 (second series), active compounds read low 0.983 | locus YHR079C, strain IRE1, active compounds read low 1.01 | locus YHR094C, strain hxt1, active compounds read low 0.973 | locus YHR129C, strain ARP1, active compounds read low 0.998 | locus YHR142W, strain chs7, active compounds read low 0.995 | locus YHR200W, strain rpn10, active compounds read low 0.986 | locus YIL066C, strain RNR3, active compounds read low 1 | locus YIL073C, strain SPO22, active compounds read low 0.937 | locus YIL125W, strain kgd1, active compounds read low 0.982 | locus YIR030C, strain dcg1, active compounds read low 0.991 | locus YJL092W, strain hpr5, active compounds read low 0.993 | locus YJL095W, strain BCK1 (second series), active compounds read low 1.02 | locus YJL095W, strain BCK1, active compounds read low 0.982 and 1.02 | locus YJL115W, strain asf1, active compounds read low 0.986 | locus YJL129C, strain trk1, active compounds read low 1.01 | locus YJL134W, strain LCB3, active compounds read low 0.987 | locus YJL154C, strain vps35, active compounds read low 1 | locus YJL164C, strain tpk1, active compounds read low 1.01 | locus YJL166W, strain qcr8, active compounds read low 1 | locus YJL168C, strain set2, active compounds read low 0.984 | locus YJL187C, strain SWE1 (second series), active compounds read low 0.986 | locus YJL187C, strain SWE1, active compounds read low 1.01 | locus YJR043C, strain POL32, active compounds read low 1.02 | locus YJR066W, strain TOR1, active compounds read low 0.945 | locus YKL009W, strain mrt4, active compounds read low 0.988 | locus YKL068W, active compounds read low 0.97 | locus YKL085W, strain MDH1 (second series), active compounds read low 0.978 | locus YKL085W, strain MDH1, active compounds read low 0.978 | locus YKL160W, strain elf1, active compounds read low 0.992 | locus YKL190W, strain CNB1, active compounds read low 0.992 | locus YKR001C, strain vps1, active compounds read low 0.983 | locus YKR026C, strain gcn3, active compounds read low 1 | locus YKR091W, strain srl3, active compounds read low 1.01 | locus YLL001W, strain dnm1, active compounds read low 1.01 | locus YLL026W, active compounds read low 0.992 | locus YLL041C, strain sdh2, active compounds read low 0.992 | locus YLR027C, strain aat2, active compounds read low 0.985 | locus YLR039C, strain RIC1, active compounds read low 1.01 | locus YLR058C, strain SHM2, active compounds read low 0.973 | locus YLR102C, strain apc9, active compounds read low 0.974 | locus YLR113W, strain HOG1, active compounds read low 0.992 | locus YLR221C, strain rsa3, active compounds read low 1 | locus YLR258W, strain gsy2, active compounds read low 0.994 | locus YLR262C, strain YPT6 (second series), active compounds read low 1.1 | locus YLR262C, strain YPT6, active compounds read low 1.04 | locus YLR268W, strain sec22, active compounds read low 0.999 | locus YLR320W, strain mms22, active compounds read low 1 | locus YLR330W, strain CHS5, active compounds read low 0.993 | locus YLR342W, strain FKS1 (second series), active compounds read low 1.05 | locus YLR342W, strain FKS1, active compounds read low 1.05 | locus YLR357W, strain rsc2, active compounds read low 1 | locus YLR370C, strain arc18, active compounds read low 1.02 | locus YLR371W, strain rom2, active compounds read low 0.978 | locus YLR384C, strain iki3, active compounds read low 1.01 | locus YLR418C, strain cdc73, active compounds read low 0.977 | locus YML016C, strain PPZ1, active compounds read low 1.01 | locus YML032C, strain rad52, active compounds read low 0.964 | locus YML120C, strain ndi1, active compounds read low 0.99 | locus YML124C, strain tub3, active compounds read low 0.98 | locus YMR058W, strain fet3, active compounds read low 0.983 | locus YMR078C, strain ctf18, active compounds read low 0.98 | locus YMR125W, strain sto1, active compounds read low 0.995 | locus YMR129W, active compounds read low 0.997 | locus YMR205C, strain PFK2, active compounds read low 0.997 | locus YMR223W, strain ubp8, active compounds read low 0.994 | locus YMR231W, strain pep5, active compounds read low 0.998 | locus YMR263W, strain SAP30, active compounds read low 0.982 | locus YMR307W, strain GAS1, active compounds read low 1.27 | locus YNL067W, strain RPL9B, active compounds read low 0.974 | locus YNL071W, strain lat1, active compounds read low 1.02 | locus YNL183C, strain NPR1, active compounds read low 0.963 | locus YNL209W, strain ssb2, active compounds read low 1 | locus YNL233W, strain BNI4, active compounds read low 0.99 | locus YNL248C, strain rpa49, active compounds read low 1.01 | locus YNL250W, strain rad50, active compounds read low 0.959 | locus YNL271C, strain bni1, active compounds read low 0.983 | locus YNL298W, strain CLA4, active compounds read low 0.98 | locus YNL307C, strain MCK1, active compounds read low 0.982 | locus YNL322C, strain KRE1 (second series), active compounds read low 0.986 | locus YNL322C, strain KRE1, active compounds read low 1 | locus YNR049C, strain mso1, active compounds read low 1.01 | locus YNR052C, strain pop2, active compounds read low 0.981 | locus YOL012C, strain htz1 0.809 | locus YOL147C, strain pex11, active compounds read low 0.98 | locus YOR001W, strain rrp6, active compounds read low 1.01 | locus YOR061W, strain CKA2, active compounds read low 1 | locus YOR069W, strain VPS5, active compounds read low 0.981 | locus YOR070C, strain gyp1, active compounds read low 1.01 | locus YOR080W, strain dia2, active compounds read low 1.01 | locus YOR083W, strain WHI5, active compounds read low 1 | locus YOR106W, strain vam3, active compounds read low 1.02 | locus YOR136W, strain idh2, active compounds read low 0.983 | locus YOR144C, strain elg1, active compounds read low 0.979 | locus YOR184W, strain ser1, active compounds read low 0.996 | locus YOR231W, strain MKK1, active compounds read low 1 | locus YOR265W, strain rbl2, active compounds read low 0.999 | locus YOR270C, strain vph1, active compounds read low 1.04 | locus YOR290C, strain snf2, active compounds read low 1 | locus YOR316C, strain cot1, active compounds read low 0.959 | locus YPL051W, strain arl3, active compounds read low 0.997 | locus YPL055C, strain LGE1, active compounds read low 1.02 | locus YPL078C, strain atp4, active compounds read low 0.991 | locus YPL106C, strain sse1, active compounds read low 0.995 | locus YPL240C, strain hsp82, active compounds read low 1.01 | locus YPL241C, strain CIN2, active compounds read low 0.989 | locus YPL256C, strain CLN2, active compounds read low 0.983 | locus YPR119W, strain clb2, active compounds read low 0.985 | locus YPR141C, strain kar3, active compounds read low 0.962 | locus YPR163C, strain tif3, active compounds read low 0.954 | locus YPR167C, strain met16, active compounds read low 0.989 | strain wtn01, active compounds read low 0.986

Source: PubChem BioAssay AID1159580 (chemical genetic matrix, 2015)
